In PubChem BioAssay (NCI):
Values joined by “and” are separate entries in the source; they are usually repeats but may differ in a detail not shown here. Identical values can stand only once. This is part of a sample that, as a whole, favours compounds with a hit. Of some 83,000 tested, about 20% had one in any assay.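 Treatment: one concentration, 48 hours, 96-well format. Scoring: percent growth, with anything below 10 considered active.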 Unmarked numbers belong to inactive results. Active and inactive are the calls of the source.

Legend:
Experiment in all cases: NCI-60 one-dose screen, 48 h (100 = growth as untreated, 0 = no growth, -100 = all killed)
Settings in all cases: 10 µM unless noted
SR leukemia = system: SR leukemia
RPMI-8226 leukemia = system: RPMI-8226 leukemia
OVCAR-8 ovarian = system: OVCAR-8 ovarian
OVCAR-5 ovarian = system: OVCAR-5 ovarian
OVCAR-4 ovarian = system: OVCAR-4 ovarian
SK-OV-3 ovarian = system: SK-OV-3 ovarian
IGROV1 ovarian = system: IGROV1 ovarian
OVCAR-3 ovarian = system: OVCAR-3 ovarian
HS 578T breast = system: HS 578T breast
NCI/ADR-RES ovarian = system: NCI/ADR-RES ovarian

| Compound | growth (SR leukemia) | growth (RPMI-8226 leukemia) | growth (OVCAR-8 ovarian) | growth (OVCAR-5 ovarian) | growth (OVCAR-4 ovarian) | growth (SK-OV-3 ovarian) | growth (IGROV1 ovarian) | growth (OVCAR-3 ovarian) | growth (HS 578T breast) | growth (NCI/ADR-RES ovarian) |
| --- | --- | --- | --- | --- | --- | --- | --- | --- | --- | --- |
| N#CC1=C(c2cccs2)Nc2c(c(-c3ccccc3)nn2-c2ccccc2)C12C(=O)Nc1ccc(Br)cc12 (stereo not given) | -1.14% (active) | 2.85% (active) | -14.6% (active) | -60.4% (active) | 0.653% (active) | -0.147% (active) | -7.57% (active) | -25.7% (active) | -7.18% (active) | 10.5% |
| CCCN(CCC)S(=O)(=O)c1ccc(C(=O)O)cc1.CCCN(CCC)S(=O)(=O)c1ccc(C(=O)O)cc1.[Cl][Pt+2][Cl].[NH2-].[NH2-] | 3.39% (active) | 12.3% | 39.7% | 24.5% | 35.4% | 18.8% | 7.54% (active) | 0.454% (active) | 80.8% | 101% |
| O=C1Nc2cc(-c3ccc(NS(=O)(=O)c4ccc(C(F)(F)F)cc4)cc3)ccc2/C1=C/c1ccc[nH]1 | 4.6% (active) | 26% | 57% | 45.1% | 31.5% | 57.7% | 61.3% | 39.8% | 40.6% | 40.5% |
| COc1ccc2[nH]c(O)c(N=Nc3nc(-c4ccc(Br)cc4)cs3)c2c1 | 19.3% | 16.3% | -23.7% (active) | 31.4% | -69.6% (active) | -35.3% (active) | 30.6% | -71.3% (active) | 29.3% | -24.6% (active) |
| Cn1cc(-c2cc(N)n3nc(-c4c[nH]c5ccc(Cl)cc45)cc3n2)c2cc(Br)cnc21 | -40.9% (active) | -43.6% (active) | -60.1% (active) | -61.2% (active) | -54% (active) | 65.1% | -49.3% (active) | -81% (active) | -16.2% (active) | -54.7% (active) |
| O=C(CSc1nnc(-c2ccc(-c3nc4ccccc4[nH]3)cc2)o1)Nc1ccc(Cl)cc1 | 2.31% (active) | 7.96% (active) | -18% (active) | 47.1% | 45.1% | 83.1% | 44.4% | 20.8% | 63.1% | 30% |
| COc1ccc2[nH]c(O)c(N=Nc3nc(-c4ccc(Cl)cc4)cs3)c2c1 | 5.78% (active) | 13.1% | -64.4% (active) | 10.3% | -49.9% (active) | -38.4% (active) | -3.99% (active) | -90.4% (active) | 9.33% (active) | -37.4% (active) |
| O=CNc1cccc(-n2cnc3cc(-c4ccc(O)cc4)ccc32)c1 | 33.8% | 24.3% | 31.6% | 68.7% | 65.4% | 28.4% | 44.3% | 26.8% | 24.4% | 12.1% |
| Nc1cc2ccccc2c(=O)n1NC(=O)c1ccc(Br)cc1 | 72.5% | 92.1% | 98.6% | 97.8% | 91% | 115% | 101% | 79.2% | 102% | 93% |
| COc1ccc2c(c1)C(=O)N(C)C2C1c2c(cc3c(c2OC)OCO3)CCN1C (stereo not given) | 18.8% | 73.8% | 78.1% | 67.2% | 69.4% | 64% | 43.2% | 9.03% (active) | 48.4% | 27.9% |
| COC(=O)c1cc(C(C)=O)n2c3ccccc3c3ccccc3c12 | 64.7% | 87.7% | 50.5% | 92.6% | 44.3% | 99.3% | 41.5% | 73.4% | 29.8% | 44.6% |
| COc1cc(/C=C/C(=O)c2cnn(-c3cc(=O)[nH]c4ccc(Br)cc34)c2C)cc(OC)c1OC | -15.2% (active) | -23.7% (active) | 7.35% (active) | -68% (active) | 25.6% | 19.5% | -59.8% (active) | -59.1% (active) | 54.1% | -26.8% (active) |
| CC(=O)Nc1cccc(-n2c(COc3ccc(Br)cc3)nc3ccccc32)c1 | 79.1% and 87.9% | 87.2% and 107% | 113% and 114% | 105% and 109% | 88.1% and 101% | 76.5% and 107% | 90.7% and 111% | 96.9% and 97.7% | 78.2% and 106% | 89.3% and 104% |
| COc1cc(C2CC(c3ccc(S(=O)(=O)NCCNc4nc(N(C)C)nc(N5CCOCC5)n4)cc3)=Nc3c(N)nc(N)nc3N2)cc(OC)c1OC (stereo not given) | 93.3% | 84.9% | 103% | 93.4% | 95.1% | 115% | 105% | 105% | 76.6% | 92.8% |
| CCCCNC(=S)Nc1ccc(OCc2nc3ccc(Cl)cc3[nH]2)cc1 | 2.29% (active) | -0.388% (active) | 38.7% | 28.2% | 21.5% | 75.4% | 12.9% | 13.6% | 28.5% | 21.6% |
| C[C@@H]1CN(c2ccc3ncc(C#Cc4cncc(C(=O)Nc5ccc(CN6CCN(C)CC6)c(C(F)(F)F)c5)c4)n3n2)C[C@@H](C)O1 | -27.6% (active) | -65% (active) | -71.8% (active) | -54.2% (active) | -61.5% (active) | -80.1% (active) | -56.3% (active) | -60.6% (active) | -49.2% (active) | -85.1% (active) |
| Nc1ccc(-c2ccc3ncnc(N4CCc5cc(F)c(Cl)cc54)c3c2)cn1 | 0.174% (active) | 6.22% (active) | 42.5% | 20.6% | 34.6% | 1.92% (active) | -46% (active) | 4.61% (active) | -15.8% (active) | 30% |
| COc1cc(C2C(C(=O)OCc3ccccc3)=C(C)Nc3nc4ccccc4n32)cc(OC)c1OC (stereo not given) | 11.3% | 48.8% | 13.5% | 45.5% | 1.46% (active) | 25.6% | 44.1% | 12.1% | 14% | 6.58% (active) |
| FC(F)(F)c1cc2c(Cl)ncnc2n1CCN1CCCCC1 | -50.9% (active) | 102% | 14.8% | 95% | 13.5% | 97.2% | -84.8% (active) | -21.7% (active) | 56.3% | 79% |
| COc1ccc(NC(=O)Cn2c(/C=C/c3ccc([N+](=O)[O-])cc3)nc3ccccc3c2=O)cc1 | 88.9% | 90.6% | 45.8% | 76.4% | 16.4% | 33.6% | 59.6% | 60.2% | 29.9% | 39% |
| CC1=C(C)C(=O)C(N2CCSCC2)=CC1=O | 111% | 72.9% | 92.7% | 97.2% | 94.4% | 105% | 92.9% | 101% | 103% | 93.7% |
| COc1cc(C=O)ccc1OC(=O)c1cc(-c2ccc(C)cc2)n(-c2ccc(S(C)(=O)=O)cc2)n1 | 121% | 94.7% | 105% | 109% | 105% | 107% | 111% | 119% | 116% | 107% |
| COc1ccc2[nH]c(O)c(N=Nc3nc(-c4ccc(C#N)cc4)cs3)c2c1 | 17.4% | 34.9% | 58.2% | 94.1% | -46.8% (active) | 104% | 77.6% | 8.62% (active) | 36.5% | 63.1% |
| CCOc1ccccc1[C@H]1C(C(=O)c2ccc(Cl)cc2)C2(N[C@@H]1c1ccccc1)C(=O)Nc1ccccc12 (stereo not given in full) | -38% (active) | 10.9% | 28% | 14.5% | 17.7% | 26% | 17.9% | 25.5% | 6.17% (active) | -40.6% (active) |
| COc1ccc(S(=O)(=O)Nc2ccc(-c3ccc4c(c3)NC(=O)/C4=C\c3ccc[nH]3)cc2)cc1OC | 8.03% (active) | 39.4% | 1.66% (active) | 18.5% | 8.08% (active) | 27.1% | 29.3% | 57.2% | 23.4% | 22.1% |
